These results are taken from PubChem BioAssay.

The source made the active and inactive calls. The rule behind the calls is not given here.

As usually defined, the inhibition is the change of the read-out against control, counted positive when it falls.

In this assay the target is Pantothenate synthetase (Mycobacterium tuberculosis (strain ATCC 25618 / H37Rv)) (UniProt P9WIL5). Kind of assay: Recombinant Mtb pantothenate synthetase (PanC) inhibitors, coupled enzyme, confirmatory (AID 375).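 Note: 0% = full reaction with vehicle and 100% = no enzyme background.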 The note with it: coupled enzyme assay; at 10 µM, hits give high values.
Sequence of Pantothenate synthetase (Mycobacterium tuberculosis (strain ATCC 25618 / H37Rv)) (P9WIL5 whole entry, looked up): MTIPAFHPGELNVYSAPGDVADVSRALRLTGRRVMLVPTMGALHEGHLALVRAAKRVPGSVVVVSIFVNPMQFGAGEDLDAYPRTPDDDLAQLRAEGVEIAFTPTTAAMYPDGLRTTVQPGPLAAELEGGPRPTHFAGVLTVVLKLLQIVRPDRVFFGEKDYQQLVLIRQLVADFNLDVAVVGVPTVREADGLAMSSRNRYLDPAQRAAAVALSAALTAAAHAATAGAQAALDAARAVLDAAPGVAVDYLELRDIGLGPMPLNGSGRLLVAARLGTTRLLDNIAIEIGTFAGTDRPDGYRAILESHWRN
For the molecule `COC(=O)c1ccc(NC(=O)CN2C(=O)CSC2=O)cc1`, the inhibition is 5% (inactive).

Turning to `CC(C)COC(=O)C1C2C=CC3(CN(C(C)c4ccc(Br)cc4)C(=O)C13)O2` (stereo not given), the inhibition was 8% (inactive). As for `Cc1c(C(=O)OCCOC(C)C)[nH]c2c1C(=O)CC(c1ccco1)C2` (stereo not given), the inhibition was 0% (inactive). The same measure for `CC(C)=CCCC(C)CN(C)CCc1ccccn1` (stereo not given): 0% (inactive).

As to `CCOC(=O)C1CCN(C(=O)Nc2ccc3snnc3c2)CC1`, the inhibition was 6% (inactive). `CCSc1nnc(NC(=O)C2CCCN(S(=O)(=O)c3cnc[nH]3)C2)s1` (stereo not given): the inhibition is 7% (inactive). In the case of `COC(=O)c1cc(OC)c(OC)cc1NC(=O)c1ccc(Br)o1`, the inhibition was 0% (inactive). Take `Cc1csc(SCc2nc3sc4c(c3c(=O)[nH]2)CCC4)n1`: the inhibition is 0% (inactive). The same measure for `Cc1oc(-c2cccc(Cl)c2)nc1CN1CCC(C(=O)N2CCN(c3ccccc3F)CC2)CC1`: 2% (inactive). Take `CCN(CC)CCCN1C(=O)C(=O)/C(=C(/O)c2ccccc2)C1c1ccccn1` (stereo not given): the inhibition is 0% (inactive).

On to `Brc1ccc2ncnc(Nc3ccc(N4CCOCC4)cc3)c2c1`, for which the inhibition was 0% (inactive).

Take `C=CCn1c(COc2cccc(C)c2)nnc1SCC(=O)NC(=O)NCc1ccco1`: the inhibition is 0% (inactive). For `Cc1cc(Nc2ccc(C(=O)O)cc2)n2nc(C)nc2n1` the value was 7% (inactive); for `CC(=O)NC1=NC(=O)/C(=C/N2CCCCC2)S1`, 8% (inactive). Take `O=C(Oc1ccc2c(c1)CCC2)N1CCOCC1`: the inhibition was 0% (inactive). The same measure for `CSCSC1=C(C#N)C(c2ccc(Cl)cc2)C(C(C)=O)=C(C)N1` (stereo not given): 0% (inactive); for `COc1ccccc1CNS(=O)(=O)c1ccc(NC(C)=O)cc1`: 0% (inactive).

For `O=C(O)c1cccc(COCC(F)(F)C(F)F)c1`, the inhibition was 0% (inactive). Turning to `O=c1oc2ccccc2c(N2CCCCC2)c1CN1CCCCC1`, the inhibition is 0% (inactive). Consider `CCCCC(=O)Nc1ccc(NC(=O)C2CC2)nc1`, for which the inhibition was 2% (inactive).

For the molecule `CC(C)(C)c1cc(NC(=O)c2cc(F)c(F)c(F)c2F)no1`, the inhibition is 0% (inactive). As to `CNC(=O)c1ccc(N(Cc2ccccc2C)S(C)(=O)=O)cc1`, the inhibition is 7% (inactive). Turning to `NC(=O)CSc1nnc(-c2cc3ccccc3o2)n1Cc1ccccc1`, the inhibition was 0% (inactive). For `CCOc1ccc(Cn2nnc(C(=O)Nc3cc(C)cc(C)c3)c2N)cc1` the value was 0% (inactive); for `NC(=O)c1nsnc1-c1ccccc1O`, 2% (inactive). For `COc1cc(NC(=O)C2CCCN2S(=O)(=O)c2cccc3cccnc23)cc(OC)c1OC` (stereo not given) the value was 0% (inactive).

On to `Cc1cccc(NC(=O)CSc2nnc(-c3ccccc3C)o2)c1`, for which the inhibition is 0% (inactive). For `O=C(Nc1ccc(N2CCCC2=O)cc1)c1cccc(F)c1` the value was 4% (inactive); for `CN(C1CCS(=O)(=O)C1)S(=O)(=O)c1cccc2nsnc12` (stereo not given), 2% (inactive). For `CC(C)(C)OC(=O)N1CCOCCOCCN(C(=O)OC(C)(C)C)CCOCCOCC1` the value was 0% (inactive); for `CCOc1ccc(N(CC)C(=O)COc2cc(=O)n(C)c3ccccc23)cc1`, 0% (inactive). On to `CCC1=C(C(=O)OC)C(c2cc(OC)ccc2OC)C(C#N)=C(N)O1` (stereo not given), for which the inhibition was 8% (inactive). For `Cc1ccccc1-c1nc(CN2CCC(C(=O)NCc3cccnc3)CC2)c(C)o1` the value was 0% (inactive); for `Cc1cc(C)c2oc(=O)cc(CN3CCOCC3)c2c1`, 0% (inactive); for `COC(=O)c1ccccc1NC(=O)C1CC(=O)N(c2ccc(F)cc2)C1` (stereo not given), 20% (inactive). The same measure for `Cc1ccc(OCC(O)Cn2c(=N)n(CCN3CCCCC3)c3ccccc32)cc1` (stereo not given): 0% (inactive); for `CC(=O)c1ccc(N2CCN(C(=O)c3cc(C)on3)CC2)cc1`: 0% (inactive); for `CCCCn1nnc(NC(=O)Cc2ccc(Cl)cc2)n1`: 0% (inactive). As to `COc1ccc(NC(=O)N2CCN(c3nc(-c4cccc(OC)c4)cs3)CC2)cc1`, the inhibition was 0% (inactive).

With `COc1cccc(C(=O)Nc2cnc(NC(=O)c3ccco3)cc2C)c1`, the inhibition was 9% (inactive).
